The values that follow come from PubChem BioAssay (Tox21).

Records with an inconclusive call do not appear. The source made the active and inactive calls. Calls follow the shape of the dose curve; as a rule, active = well fitted curve in the direction sought with a large enough effect in the repeat runs; inconclusive = weak or mixed curves; inactive = no such curve, though single readings can be large; an effect the other way counts as inactive or inconclusive.
% is scaled to controls: 0 for no effect and ±100 for the full control effect.

A short description of one experiment: qHTS assay to identify small molecule HDAC inhibitors (AID 1259364). Also: top concentration of the series differs between compounds; nearly all actives have a fitted effect of over 45% in size. The following applies: HCT-116 HDAC-Glo I/II luminescence, 2 h; series mostly up to 92.4 µM; activity change, negative = inhibition: at the top concentration. Put shortly:
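Endogenous HDAC class I/II activity was measured in wild-type HCT-116 cells by HDAC-Glo luminescence after 2 h compound treatment.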
On the technique in general: Quantitative high-throughput screening tests each substance at several concentrations.
As for `CCCSC(=O)N(CCC)CCC`, the “activity change, negative = inhibition” value was 2.19% (inactive).
In the case of `CC1(C(=O)Nc2ccc(O)c(Cl)c2Cl)CCCCC1`, the “activity change, negative = inhibition” value is 1.1% (inactive).
For `N#CC(CCc1ccc(Cl)cc1)(Cn1cncn1)c1ccccc1` (centres undefined), the “activity change, negative = inhibition” value was 4.53% (inactive).
The same measure, in the same setting: in the case of `CCS(=O)(=O)CCSP(=O)(OC)OC` it was -0.301% (inactive); in that of `[As]#[In]`, -0.115% (inactive).
For `COc1cccc2c1cc([N+](=O)[O-])c1c(C(=O)O)cc3c(c12)OCO3`, the “activity change, negative = inhibition” value is -8.63% (inactive).
Consider `CC(CC(C#N)(c1ccccc1)c1ccccc1)N(C)C` (centres undefined), for which the “activity change, negative = inhibition” value was 0.621% (inactive).
As for `Fc1ccc(C2(Cn3cncn3)OC2c2ccccc2Cl)cc1` (centres undefined), the “activity change, negative = inhibition” value is 1.18% (inactive).
Same read-out and setting: in the case of `COC(=O)COc1ccc(Cl)cc1Cl` it was -15.9% (inactive); in that of `CCCCCCBr`, 4.71% (inactive); in that of `CCCSP(=O)(OCC)Oc1ccc(Br)cc1Cl` (centres undefined), 2.77% [at 42.5 µM] (inactive).
Regarding `O=C(Nc1ccccc1)N(Cc1ccc(Cl)cc1)C1CCCC1`, the “activity change, negative = inhibition” value is -18.7% (inactive).
For the compound `Cc1ccccc1CO[C@@H]1C[C@@]2(C(C)C)CC[C@]1(C)O2`, the “activity change, negative = inhibition” value is -3.78% (inactive).
Same read-out and setting: in the case of `O=[N+]([O-])c1cccc2c([N+](=O)[O-])cccc12` it was -7.29% (inactive).
For the compound `CCNc1nc(NC(C)C)nc(OC)n1`, the “activity change, negative = inhibition” value is 1.44% (inactive).
With `CC(C)COP(=O)(OCC(C)C)OCC(C)C`, the “activity change, negative = inhibition” value is -0.89% (inactive).
As for `CNC(=O)Oc1cccc(C(C)C)c1`, the “activity change, negative = inhibition” value is 3.46% (inactive).
On the same count and under the same terms, in the case of `COc1cc(OC)nc(Sc2cccc(Cl)c2C(=O)O)n1` it was 14.6% (inactive); in that of `C[C@]1(O)CC[C@H]2[C@@H]3CCC4=CC(=O)CC[C@]4(C)[C@@]3(F)[C@@H](O)C[C@@]21C`, 4.83% (inactive).
For `CCC#N`, the “activity change, negative = inhibition” value was 2.68% (inactive).
Turning to `CC(C1CC1)C(O)(Cn1cncn1)c1ccc(Cl)cc1` (centres undefined), the “activity change, negative = inhibition” value is 2.37% (inactive).
For the compound `CC1CCC(=O)O1` (centres undefined), the “activity change, negative = inhibition” value is -1.51% (inactive).
Consider `CC(C)[N+](=O)[O-]`, for which the “activity change, negative = inhibition” value was 1.25% (inactive).
On the same count and under the same terms, in the case of `COc1cccc(C(=O)NN(C(=O)c2cc(C)cc(C)c2)C(C)(C)C)c1C` it was -0.811% (inactive).
As for `COCC(=O)N(c1c(C)cccc1C)N1CCOC1=O`, the “activity change, negative = inhibition” value was -0.631% (inactive).
As to `CCOP(=S)(Oc1cnc(C(C)(C)C)nc1)OC(C)C` (centres undefined), the “activity change, negative = inhibition” value was 4.41% (inactive).
Same read-out and setting: with `O=[N+]([O-])c1cc(Cl)c(Cl)c(Cl)c1` the figure was 2.46% (inactive).
As for `ClCC(Cl)Cl`, the “activity change, negative = inhibition” value was -4.24% (inactive).

The next experiment is described as follows: qHTS assay to identify small molecule HDAC inhibitors - cell viability counter screen (AID 1259365). Also: nearly all actives have a fitted effect of over 50% in size. The following applies: HCT-116 viability, CellTiter-Glo ATP luminescence, 2 h; series mostly up to 92.4 µM; activity change, negative = cytotoxicity: at the top concentration. The method, boiled down: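 HCT-116 (wild type), 1,500 cells/well, overnight 37C/5% CO2; compound in DMSO 2hr; CellTiter-Glo 30min RT; luminescence read.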
As for `CC1CCCCC1NC(=O)Nc1ccccc1` (centres undefined), the “activity change, negative = cytotoxicity” value is -1.52% (inactive).
With `CCCSC(=O)N(CCC)CCC`, the “activity change, negative = cytotoxicity” value was -0.0559% (inactive).
Consider `CC1(C(=O)Nc2ccc(O)c(Cl)c2Cl)CCCCC1`, for which the “activity change, negative = cytotoxicity” value was -10.9% (inactive).
With `N#CC(CCc1ccc(Cl)cc1)(Cn1cncn1)c1ccccc1` (centres undefined), the “activity change, negative = cytotoxicity” value was -11% (inactive).
Consider `CCS(=O)(=O)CCSP(=O)(OC)OC`, for which the “activity change, negative = cytotoxicity” value is -0.483% (inactive).
The same measure, in the same setting: with `[As]#[In]` the figure was -1.42% (inactive); with `C=CCC1=C(C)[C@@H](OC(=O)[C@@H]2[C@@H](C=C(C)C)C2(C)C)CC1=O`, 7.82% (inactive).
`O=C(CCN1CC1)OCC(CO)(COC(=O)CCN1CC1)COC(=O)CCN1CC1`: the “activity change, negative = cytotoxicity” value is 2.78% (inactive).
Regarding `CC(CC(C#N)(c1ccccc1)c1ccccc1)N(C)C` (centres undefined), the “activity change, negative = cytotoxicity” value is -5.95% (inactive).
Consider `Fc1ccc(C2(Cn3cncn3)OC2c2ccccc2Cl)cc1` (centres undefined), for which the “activity change, negative = cytotoxicity” value was -0.395% (inactive).
Turning to `COC(=O)COc1ccc(Cl)cc1Cl`, the “activity change, negative = cytotoxicity” value was -6.51% (inactive).
Consider `CCCCC(=O)Cl`, for which the “activity change, negative = cytotoxicity” value is -1.15% (inactive).
Consider `O=[N+]([O-])c1cccc(O)c1`, for which the “activity change, negative = cytotoxicity” value is -1.51% (inactive).
On the same count and under the same terms, in the case of `CCCCN(CCCCO)N=O` it was 2.56% (inactive); in that of `CCCCCCBr`, 2.81% (inactive); in that of `CCCSP(=O)(OCC)Oc1ccc(Br)cc1Cl` (centres undefined), -3.76% [at 42.5 µM] (inactive).
Take `O=C(Nc1ccccc1)N(Cc1ccc(Cl)cc1)C1CCCC1`: the “activity change, negative = cytotoxicity” value is 0.554% (inactive).
As to `Cc1ccccc1CO[C@@H]1C[C@@]2(C(C)C)CC[C@]1(C)O2`, the “activity change, negative = cytotoxicity” value is -15.4% (inactive).
With `O=[N+]([O-])c1cccc2c([N+](=O)[O-])cccc12`, the “activity change, negative = cytotoxicity” value is -1.81% (inactive).
For `CCNc1nc(NC(C)C)nc(OC)n1`, the “activity change, negative = cytotoxicity” value was 0.724% (inactive).
Turning to `COC(C)(C)C`, the “activity change, negative = cytotoxicity” value was 0.201% (inactive).
In the case of `CC(C)COP(=O)(OCC(C)C)OCC(C)C`, the “activity change, negative = cytotoxicity” value is -4.5% (inactive).
Turning to `CNC(=O)Oc1cccc(C(C)C)c1`, the “activity change, negative = cytotoxicity” value is 2.27% (inactive).
As for `COc1cc(OC)nc(Sc2cccc(Cl)c2C(=O)O)n1`, the “activity change, negative = cytotoxicity” value was -1.26% (inactive).
Consider `C[C@]1(O)CC[C@H]2[C@@H]3CCC4=CC(=O)CC[C@]4(C)[C@@]3(F)[C@@H](O)C[C@@]21C`, for which the “activity change, negative = cytotoxicity” value was 3.48% (inactive).
`CCC#N`: the “activity change, negative = cytotoxicity” value was -0.838% (inactive).
With `CC(C1CC1)C(O)(Cn1cncn1)c1ccc(Cl)cc1` (centres undefined), the “activity change, negative = cytotoxicity” value was -0.741% (inactive).
For `CC1CCC(=O)O1` (centres undefined), the “activity change, negative = cytotoxicity” value was 1.16% (inactive).
Turning to `CC(C)[N+](=O)[O-]`, the “activity change, negative = cytotoxicity” value was 2.34% (inactive).
For the compound `COc1cccc(C(=O)NN(C(=O)c2cc(C)cc(C)c2)C(C)(C)C)c1C`, the “activity change, negative = cytotoxicity” value is 0.408% (inactive).
As for `CCOC(=O)NC(=S)Nc1ccccc1NC(=S)NC(=O)OCC`, the “activity change, negative = cytotoxicity” value was -3.99% (inactive).
Turning to `COCC(=O)N(c1c(C)cccc1C)N1CCOC1=O`, the “activity change, negative = cytotoxicity” value was -0.769% (inactive).
Still for that read-out and setting: with `CCOP(=S)(Oc1cnc(C(C)(C)C)nc1)OC(C)C` (centres undefined) the figure was -12.4% (inactive); with `O=[N+]([O-])c1cc(Cl)c(Cl)c(Cl)c1`, 2.74% (inactive).
Regarding `CCCCOC(=O)c1ccccc1N`, the “activity change, negative = cytotoxicity” value is -10.5% (inactive).
In the case of `ClCC(Cl)Cl`, the “activity change, negative = cytotoxicity” value is 3.27% (inactive).
For `N#CC(O)c1ccccc1` (centres undefined), the “activity change, negative = cytotoxicity” value is 0.461% (inactive).

Another experiment can be described thus: qHTS assay to identify small molecule agonists of the sonic hedgehog signaling (Shh) pathway - cell viability counter screen (AID 1259366). Also: nearly all actives have a fitted effect of over 50% in size. Also: potency is read from the fitted curve at half-maximal effect. The following applies: NIH/3T3 Gli1-Luc viability, CellTiter-Fluor, 24 h; series mostly up to 92.4 µM; viability change, negative = cytotoxic: at the top concentration. Put shortly:
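CellTiter-Fluor fluorescence read-out, 1 hr at 37C, added after 23hr compound exposure. Cells: 3T3 Gli1-Luc, an NIH/3T3 clone with stably integrated Gli1-Luc reporter, plated 4hr before compound.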
Turning to `CC1CCCCC1NC(=O)Nc1ccccc1` (centres undefined), the “viability change, negative = cytotoxic” value is 4.63% (inactive).
Consider `CCCSC(=O)N(CCC)CCC`, for which the “viability change, negative = cytotoxic” value is 4.94% (inactive).
With `CC1(C(=O)Nc2ccc(O)c(Cl)c2Cl)CCCCC1`, the Potency was 43.3 µM (active).
On to `N#CC(CCc1ccc(Cl)cc1)(Cn1cncn1)c1ccccc1` (centres undefined), for which the Potency is 48.6 µM (active).
Regarding `[As]#[In]`, the “viability change, negative = cytotoxic” value is 1.49% (inactive).
For the compound `O=C(CCN1CC1)OCC(CO)(COC(=O)CCN1CC1)COC(=O)CCN1CC1`, the “viability change, negative = cytotoxic” value was 0.0966% (inactive).
Regarding `COc1cccc2c1cc([N+](=O)[O-])c1c(C(=O)O)cc3c(c12)OCO3`, the Potency was 12.2 µM (active).
As to `Fc1ccc(C2(Cn3cncn3)OC2c2ccccc2Cl)cc1` (centres undefined), the “viability change, negative = cytotoxic” value is -11.3% (inactive).
In the case of `COC(=O)COc1ccc(Cl)cc1Cl`, the “viability change, negative = cytotoxic” value was 1.2% (inactive).
In the case of `CCCCC(=O)Cl`, the “viability change, negative = cytotoxic” value is -9.17% (inactive).
The same measure, in the same setting: in the case of `O=[N+]([O-])c1cccc(O)c1` it was -4.72% (inactive); in that of `CCCCN(CCCCO)N=O`, -2.04% (inactive); in that of `CCCCCCBr`, 3.54% (inactive).
The same measure, in the same setting: with `CCCSP(=O)(OCC)Oc1ccc(Br)cc1Cl` (centres undefined) the figure was -1.61% [at 42.5 µM] (inactive); with `Cc1ccccc1CO[C@@H]1C[C@@]2(C(C)C)CC[C@]1(C)O2`, 0.385% (inactive).
`O=[N+]([O-])c1cccc2c([N+](=O)[O-])cccc12`: the “viability change, negative = cytotoxic” value was -11.6% (inactive).
For the compound `CCNc1nc(NC(C)C)nc(OC)n1`, the “viability change, negative = cytotoxic” value was 7.97% (inactive).
Regarding `COC(C)(C)C`, the “viability change, negative = cytotoxic” value was 2.78% (inactive).
Take `CC(C)COP(=O)(OCC(C)C)OCC(C)C`: the “viability change, negative = cytotoxic” value was -3.25% (inactive).
Turning to `CNC(=O)Oc1cccc(C(C)C)c1`, the “viability change, negative = cytotoxic” value was -7.79% (inactive).
With `COc1cc(OC)nc(Sc2cccc(Cl)c2C(=O)O)n1`, the “viability change, negative = cytotoxic” value is -0.346% (inactive).
For `C[C@]1(O)CC[C@H]2[C@@H]3CCC4=CC(=O)CC[C@]4(C)[C@@]3(F)[C@@H](O)C[C@@]21C`, the “viability change, negative = cytotoxic” value is 2.38% (inactive).
Take `CCC#N`: the “viability change, negative = cytotoxic” value is -0.416% (inactive).
Still for that read-out and setting: in the case of `CC(C1CC1)C(O)(Cn1cncn1)c1ccc(Cl)cc1` (centres undefined) it was 1.67% (inactive); in that of `CC1CCC(=O)O1` (centres undefined), -3.62% (inactive).
In the case of `CC(C)[N+](=O)[O-]`, the “viability change, negative = cytotoxic” value was 0.187% (inactive).
Consider `COc1cccc(C(=O)NN(C(=O)c2cc(C)cc(C)c2)C(C)(C)C)c1C`, for which the Potency was 13.7 µM (active).
As for `CCOC(=O)NC(=S)Nc1ccccc1NC(=S)NC(=O)OCC`, the “viability change, negative = cytotoxic” value is -0.914% (inactive).
In the case of `COCC(=O)N(c1c(C)cccc1C)N1CCOC1=O`, the “viability change, negative = cytotoxic” value is -0.839% (inactive).
The same measure, in the same setting: in the case of `CCOP(=S)(Oc1cnc(C(C)(C)C)nc1)OC(C)C` (centres undefined) it was 1.55% (inactive); in that of `O=[N+]([O-])c1cc(Cl)c(Cl)c(Cl)c1`, 3.09% (inactive).
Take `CCCCOC(=O)c1ccccc1N`: the “viability change, negative = cytotoxic” value is -11.6% (inactive).
Consider `ClCC(Cl)Cl`, for which the “viability change, negative = cytotoxic” value was 5% (inactive).
As for `N#CC(O)c1ccccc1` (centres undefined), the “viability change, negative = cytotoxic” value was 2.03% (inactive).
